Screening data (PubChem BioAssay)
Rows were chosen to be rich in hits. Some 2.3% of all compounds tested hit in one or more screens of this group.
MEKK2wt PB1 HTS: modulators of MEK5 binding to wildtype MEKK2, primary screen, biochemical, multiplex bead flow cytometry, Alexa488-MEK5; Alexa488-MEK5 binding to MEKK2 WT; actives lie on both sides; binding response (% of control), % at 10 µM; 290,000 tested, 1.1% active; in the data active means binding response below about 67% or above about 130%
UBC13 inh: UBC13 polyubiquitin chain formation inhibitors, primary screen, biochemical, TR-FRET, uHTS. Ubiquitin-conjugating enzyme E2 N (Homo sapiens), P61088. inhibition, % at 20 µM. 330,000 tested, 0.47% active. AID 485273, 2010; in the data active means inhibition above about 45%, passing the limit was not always enough
MEKK3 PB1 HTS: modulators of MEKK3-MEK5 PB1 binding, primary screen, biochemical, wildtype MEKK3, multiplex bead flow cytometry, Alexa488-MEK5 | Mitogen-activated protein kinase kinase kinase 3 (Homo sapiens), Q99759 | bead-based flow cytometry, Alexa488-MEK5 binding to MEKK3; actives lie on both sides; 0 = blocked by unlabeled MEK5, 100 = vehicle | binding response (% of control), % at 10 µM | 290,000 tested, 1.4% active;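 active means binding response more than 3 SD above or below the average of its plate-row segment, actives on both sides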;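 further: Alexa488 bead fluorescence after subtracting the streptavidin-only scavenger bead signal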
MEKK2mut PB1 HTS: MEK5 binding signal on mutant MEKK2 PB1, primary screen, biochemical, multiplex bead flow cytometry, Alexa488-MEK5; percent response, % at 10 µM; AID 1530, 2009; 290,000 tested, 0.35% active; Alexa488-MEK5 binding to MEKK2 mutant; in the data active means percent response above about 24%, passing the limit was not always enough
MEKK2wt confirm: modulators of MEK5 binding to wildtype MEKK2, confirmation, biochemical, single concentration, multiplex bead flow cytometry. Alexa488-MEK5 binding to MEKK2 WT; actives lie on both sides. binding response (% of control), % at 10 µM. 5,900 tested, 2.4% active. shares compounds with MEKK3 PB1 HTS; in the data active means binding response below about 16% or above about 210%; inactive means in between
MEKK2mut-MEK5: mutant MEKK2 PB1-MEK5 binding signal retest – biochemical, single concentration, multiplex bead flow cytometry, confirmation. shares compounds with MEKK3 PB1 HTS. Alexa488-MEK5 binding to MEKK2 mutant. percent response, % at 10 µM. 5,900 tested, 2% active. AID 1893, 2009; in the data active means percent response mostly above about 71%, no sharp cut-off; inactive means mostly below about 38%;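 further: higher means compound restores mutant binding toward wildtype level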
MEKK3-MEK5 inh: MEKK3 wild-type PB1 binding to MEK5, inhibitors, confirmation, biochemical, bead multiplex flow cytometry, single concentration, wildtype | shares compounds with MEKK3 PB1 HTS | Alexa488-MEK5 binding to MEKK3; active compounds read low | binding response (% of control), % at 10 µM | 5,900 tested, 1.8% active | AID 1894, 2009;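 active means binding response below 72% of control, or above a set upper limit, though filed actives all read lower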;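 further: 100% = DMSO only wells and 0% = binding blocked by excess unlabeled MEK5; lower values mean stronger disruption of MEK5 binding to MEKK3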
The depositor's hits bear a star; [ ] = another dose, or the depositor's remark.

Results for C/C(CCc1ccccc1)=N/NC(=O)C(=O)NCc1ccccc1 ?
MEKK2wt PB1 HTS: 81.0; UBC13 inh: 4.7; MEKK3 PB1 HTS: 80.0; MEKK2mut PB1 HTS: -16.0

Results for O=C1NC(=O)C2C3c4ccccc4C(c4ccccc43)C12 (configuration not stated) ?
MEKK2wt PB1 HTS: 77.0; UBC13 inh: -14.9; MEKK3 PB1 HTS: 70.0*[inhibitor]; MEKK2mut PB1 HTS: -38.0; MEKK2wt confirm: 99.0; MEKK2mut-MEK5: -3.0; MEKK3-MEK5 inh: 103.0

What do the screens show for `CN1CCN(c2ccccc2NC(=O)c2ccc(-c3ccc(Cl)c(Cl)c3)o2)CC1`?
MEKK2wt PB1 HTS: 139.0*; UBC13 inh: 8.4; MEKK3 PB1 HTS: 105.0; MEKK2mut PB1 HTS: 19.0; MEKK2wt confirm: 157.0; MEKK2mut-MEK5: 40.0; MEKK3-MEK5 inh: 109.0

Results for CCOC(=O)C1CCN(S(=O)(=O)c2c(Cl)ccc3nonc23)CC1 ?
MEKK2wt PB1 HTS: 92.0; UBC13 inh: 5.2; MEKK3 PB1 HTS: 96.0; MEKK2mut PB1 HTS: -6.0

Results for NC(=S)NNc1c(F)c(F)c(F)c(F)c1F ?
MEKK2wt PB1 HTS: 101.0; UBC13 inh: -5.8; MEKK3 PB1 HTS: 105.0; MEKK2mut PB1 HTS: 0.0

How did CCOc1ccc(Cl)cc1Nc1nc(NCCO)nc(N2CCCC2)n1 do in these assays?
MEKK2wt PB1 HTS: 109.0; UBC13 inh: 37.1; MEKK3 PB1 HTS: 105.0; MEKK2mut PB1 HTS: 4.0

Results for NCCCCCc1cn(CC(=O)NCCCCCCCCCCC(=O)N2CCNCC2)nn1 ?
UBC13 inh: -1.0

What do the screens show for `Cc1cc2ccccc2n1CCNC(=O)c1ccc(S(=O)(=O)N2CCCCC2)cc1`?
MEKK2wt PB1 HTS: 79.0; UBC13 inh: -3.3; MEKK3 PB1 HTS: 82.0*[inhibitor]; MEKK2mut PB1 HTS: -7.0; MEKK2wt confirm: 80.0; MEKK2mut-MEK5: -3.0; MEKK3-MEK5 inh: 89.0

How did CCCCCC(=O)Nc1cccc(C2=NOC3(C2)C[C@H](C(N)=O)N(C(=O)c2ccccc2)C3)c1 (some centres not stated) do in these assays?
MEKK2wt PB1 HTS: 104.0; UBC13 inh: 0.7; MEKK3 PB1 HTS: 68.0; MEKK2mut PB1 HTS: -7.0

Results for COC(=O)c1cn[nH]c1NC(=S)Nc1ccc(Cl)c(Cl)c1 ?
MEKK2wt PB1 HTS: 101.0; UBC13 inh: 5.4; MEKK3 PB1 HTS: 102.0; MEKK2mut PB1 HTS: -1.0

How did CN(C)CCCN(C(=O)c1nc2ccccc2s1)c1nc2ccc(F)cc2s1 do in these assays?
UBC13 inh: 20.7

Results for CCN(CC(=O)Nc1ccc(NC(C)=O)cc1)C(=O)c1ccccc1CCc1ccccc1 ?
UBC13 inh: -4.1

How did Cn1c(=O)c2c(nc(NCC3CCCC(CN)C3)n2Cc2ccc(Cl)cc2Cl)n(C)c1=O (configuration not stated) do in these assays?
MEKK2wt PB1 HTS: 141.0*; UBC13 inh: 16.5; MEKK3 PB1 HTS: 104.0; MEKK2mut PB1 HTS: 30.0*; MEKK2wt confirm: 185.0; MEKK2mut-MEK5: 48.0; MEKK3-MEK5 inh: 109.0

Results for O=C(/C(=N\Nc1ccccc1)Sc1nnnn1-c1ccccc1)c1ccccc1 ?
MEKK2wt PB1 HTS: 106.0; UBC13 inh: -7.8; MEKK3 PB1 HTS: 138.0*; MEKK2mut PB1 HTS: -1.0; MEKK2wt confirm: 99.0; MEKK2mut-MEK5: -5.0; MEKK3-MEK5 inh: 102.0

What do the screens show for `Cc1ccccc1CNC(=O)c1ccccc1SCC(=O)NCc1ccco1`?
UBC13 inh: -2.3

How did CC1(C)CC(=O)C2=C(C1)N(c1ccccc1)C(N)=C(C#N)C2c1ccccc1 (configuration not stated) do in these assays?
MEKK2wt PB1 HTS: 109.0; UBC13 inh: 6.7; MEKK3 PB1 HTS: 117.0; MEKK2mut PB1 HTS: 3.0
